Compound activity (PubChem)
Compounds with a hit are over-represented: about 4.2% of the library has one in this group of screens.
NALP3 yeast inh = blocks the NALP3 inflammasome reconstituted in yeast; Yeast reconstituted NLRP3/ASC/caspase-1, beta-gal luminescence, 24 h; 0.39% of 330,000 active; inhibition, % at 10 µM;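 active = inhibition of 50% or more; inactive = inhibition below 50%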;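 also: plate controls were induced DMSO wells for no effect and uninduced yeast grown without galactose for full effect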
NALP1 yeast inh = inhibitors of NALP1 inflammasome in yeast; inhibition, % at 10 µM; 0.61% of 280,000 active; S. cerevisiae NALP1/ASC/caspase-1 growth, X-gal OD620, 72 h; in the data active = inhibition mostly above about 24%, no sharp cut-off; inactive = mostly below about 32%
TIM10 inh = TIM10 yeast growth inhibition. S. cerevisiae TIM10 strain growth, BacTiter-Glo luminescence, 24 h. 1.4% of 330,000 active. inhibition, % at 10 µM;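 active = inhibition of 40% or more at the single tested concentration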;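 also: wild-type TIM10 isogenic control strain grown at permissive 25 °C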
V-ATPase pHluor = alters yeast V-ATPase proton transport; AID 504577; response, % at 10 µM; 0.37% of 350,000 active; S. cerevisiae, pHLuorin cytosolic pH fluorescence; in the data active = response mostly above about 7.3%, no sharp cut-off; inactive = mostly below about 5.4%; also: actives read high
tim23-1 inh = tim23-1 yeast growth inhibition | inhibition, % at 20 µM | S. cerevisiae tim23-1 growth, BacTiter-Glo luminescence, 24 h | 1.3% of 330,000 active | AID 463212;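 active = growth inhibition of the mutant yeast at or above 50%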;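 also: temperature-sensitive mutant grown at 25 °C; plate controls were DMSO-treated mutant yeast for no effect and medium wells lacking yeast for full effect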
tim10-1 inh = inhibits growth of tim10-1 mutant yeast | 2.2% of 330,000 active | AID 463190 | inhibition, % at 20 µM | S. cerevisiae tim10-1 ts strain growth, BacTiter-Glo, 24 h;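 active = inhibition of at least 40%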;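 also: mutant grown at 25 °C; 0% = DMSO wells with yeast and 100% = wells holding no yeast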
tim10-1 confirm = confirmation of tim10-1 mutant yeast growth inhibitors. AID 463213. shares compounds with tim10-1 inh. inhibition, % at 20 µM. 56% of 7,400 active. S. cerevisiae tim10-1 ts strain growth, BacTiter-Glo, 24 h;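 active = inhibition of yeast growth at or above a set limit in either of two repeat tests at 20 µM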;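 also: tim10-1 mutant grown at permissive 25 °C to find synthetic lethal compounds; 0% = DMSO yeast wells and 100% = medium wells without yeast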
* hit, by the source's call; . = not tested or not shown.

SMILES	NALP3 yeast inh	NALP1 yeast inh	TIM10 inh	V-ATPase pHluor	tim23-1 inh	tim10-1 inh	tim10-1 confirm
COc1ccc(OCc2ccc(/C=N\NC(=O)c3sccc3C)o2)cc1	14	-1	12	4	-5	-18	.
O=[N+]([O-])c1ccc(N=Nc2ccc(O)cc2O)cc1	29	-10	26	0	42	59*	44*
CCOC(=O)c1c(NC(C)=O)sc2c(O)c(Br)cc(Br)c12	.	23	.	-2	.	.	.
CNCCCC1c2ccccc2C=Cc2ccccc21	31	25	5	0	-11	13	.
Cn1c(CCN2CCN(c3ccccn3)CC2)nc2cc(NS(=O)(=O)c3ccc(Cl)cc3)ccc21	-6	12	3	0	14	6	.
COc1ccc(OCC(O)CNC(C)c2ccccc2)cc1 (centres undefined)	26	17	-18	-1	18	42*	2
O=C1CC(c2ccccc2Cl)CC(O)=C1C=Nc1ccccc1 (centres undefined)	30	45	26	-4	49	44*	41*
COc1cc(CNc2nnnn2C)cc(OC)c1OC	20	8	5	2	4	-2	.
Cc1nn(C(=O)c2cccs2)c(N)c1-c1ccccc1	21	25	-6	0	10	5	.
O=C(Nc1ccc(Cl)cc1)NC1CCCCC1Cc1ccco1 (centres undefined)	18	-3	38	1	7	47*	41*
Nc1nnc(-c2ccccc2)c(-c2ccccc2)n1	7	37	-2	-2	12	41*	10
Cc1cccc(-n2c(C)cc(C(=S)N3CCOCC3)c2C)c1C	12	-10	15	3	34	44*	24
CCN(CC(=O)Nc1c(F)cccc1F)C(=O)c1ccc(N2CCCC2=O)cc1	5	.	-7	-1	11	7	.
O=c1cc(-c2ccco2)oc2c1ccc1ccccc12	17	6	16	0	-12	23	.
OC(COCC(F)(F)C(F)(F)C(F)(F)C(F)F)Cn1c2ccc(Cl)cc2c2cc(Cl)ccc21 (centres undefined)	11	43	31	-3	24	41*	36*
CC(C)NC(=S)Nc1c(N)[nH]c(=O)[nH]c1=O	-10	-10	-11	1	8	-2	.
O=C1c2cccc([N+](=O)[O-])c2C(=O)N1CCO	2	-7	-12	6	2	11	.
Cc1[nH]n(-c2ccccc2)c(=O)c1C(c1ccccc1[N+](=O)[O-])C(C#N)C#N (centres undefined)	-27	-11	31	0	43	44*	33*
Oc1ccccc1/C=N/Nc1nccnc1Cl	33	-17	28	4	28	55*	20
CCN1C(=O)C(=O)N(CC(=O)N2CCC(C)Sc3ccccc32)C1=O (centres undefined)	-6	.	12	2	32	14	.
CCN(Cc1ccccc1)C(c1ccc(Cl)cc1)c1nnnn1C(C)(C)C (centres undefined)	16	0	25	13	31	19	.
CCOC(=O)C1CCCc2c1[nH]c1ccc(Cl)cc21 (centres undefined)	26	-4	20	-3	34	43*	32*
COc1ccc(C)c2sc(N(CCN(C)C)C(=O)c3ccc4ccccc4c3)nc12	17	20	33	0	28	44*	26
Cc1cc(C(=O)N/N=C/c2ccncc2)c(C)o1	16	-47	-3	7	-16	-19	.
CCCn1cnc2c(sc3nc4c(cc32)CSC(C)(C)C4)c1=O	19	.	32	3	29	41*	8
SMILES	NALP3 yeast inh	NALP1 yeast inh	TIM10 inh	V-ATPase pHluor	tim23-1 inh	tim10-1 inh	tim10-1 confirm
CN1C(=O)c2ccc(N3CCCC3)cc2C1=O	3	40	4	1	2	37	.
C[C@@H]1CN([C@H](C)CO)C(=O)CCCn2nncc2CO[C@@H]1CN(C)C(=O)C1CC1	.	.	.	1	.	.	.
CC(=O)c1ccc(O)c(CC=C(C)C)c1O	14	.	-5	0	16	28	.
CC(=O)Nc1ccc(N(C(=O)CNC(=O)c2cccs2)C(C(=O)NCC2CCCO2)c2ccccc2)cc1 (centres undefined)	18	2	-11	-4	6	14	.
O=C(OCn1cncn1)c1ccc(Cl)cc1Cl	20	17	-4	0	6	8	.
FC(F)(F)c1cccc(Nc2cc(-c3ccccc3)nc3ncnn23)c1	18	.	21	1	20	28	.
Cc1ccc(-c2[nH]ncc2/C=C(\C#N)C(=O)NC2CCCCC2)cc1	18	17	22	0	38	33	.
Cc1cc(C)c(NC(=O)c2cccc3c2C(=O)N(C2CCCCC2)C3)c(C)c1	-11	3	19	0	33	49*	14
Nc1[nH]ncc1-c1ccc(F)cc1	-3	9	0	8	-2	8	.
O=C(O)c1ccc(CSc2nc3ccc(N4C(=O)C5C6C=CC(C6)C5C4=O)cc3s2)cc1 (centres undefined)	11	17	22	2	24	52*	29
COC(=O)c1ccc(/C=C/C(=O)c2cccc(OC)c2)cc1	28	39	20	-1	36	42*	34*
COc1ccc(Cl)cc1Nc1nc(N)nc(C(F)(F)F)n1	15	-18	26	0	17	48*	14
Cn1c2ccccc2c(=O)c2ccc(C#CC3(O)CCCCC3)cc21	18	8	-5	4	-5	47*	34*
CC(CC(=O)Nc1ncc([N+](=O)[O-])s1)c1ccccc1 (centres undefined)	16	6	30	5	40	43*	52*
Cc1c(Cl)cccc1NC(=O)c1nc(C)n(-c2cc(OC(C)C)c(Cl)cc2Cl)n1	12	2	30	-2	26	43*	26
CCC(=O)NC(c1ccco1)c1cc(Cl)c2ccccc2c1O (centres undefined)	8	.	26	0	42	26	.
N#C/C(=C/c1ccc(O)c(O)c1)C(=O)NCc1ccc(Cl)cc1	36	-10	0	1	1	11	.
N#CC(C#N)=C1C=CC=CN1/C(=C\c1ccco1)C(=O)c1ccccc1	.	39	.	2	.	.	.
O=C(CNC(=O)c1ccc(F)cc1)c1ccc(Cl)cc1	16	38	-14	1	7	-18	.
O=C(Cn1nc(C(F)(F)F)c2c1CCC2)NCc1ccc(Cl)cc1	14	14	14	-3	-9	41*	30
O=C(CCCN1C(=O)/C(=C/c2cccs2)SC1=S)Nc1ccccn1	22	-8	4	1	-4	13	.
